Test results published in PubChem BioAssay AID1159580 (chemical genetic matrix, 2015).
About 2,000 (36%) of roughly 5,500 compounds were called active. Not shown: some 18% with an inconclusive outcome. No stated cut-off is given here; in the data, active means normalized growth mostly below about 0.91 (no sharp cut-off); inconclusive means no clear call, values can overlap the other calls; inactive means mostly above about 0.92. This is one part of the list.

Test: chemical genetic growth profiling, strain panel (AID 1159580);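 further: tested at 20 µM; growth read once vehicle control cultures reached saturation at 30 °C; 1 = growth at the plate median or of vehicle wells; lower values mean less growth of the strain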
Conditions: S. cerevisiae deletion strains, growth OD

Measured: normalized growth

C1CNCCN1
inactive: locus YAL013W, strain DEP1, active compounds read low 1.01 | locus YAL021C, strain ccr4, active compounds read low 0.999 | locus YAL026C, strain drs2, active compounds read low 1.02 | locus YAL030W, strain snc1, active compounds read low 1.01 | locus YBL061C, strain skt5, active compounds read low 1.02 | locus YBR009C, strain hhf1, active compounds read low 1.01 | locus YBR021W, strain FUR4, active compounds read low 0.979 | locus YBR023C, strain chs3, active compounds read low 1.02 | locus YBR171W, strain sec66, active compounds read low 1.02 | locus YBR229C, strain ROT2, active compounds read low 0.997 | locus YBR231C, strain swc5, active compounds read low 0.997 | locus YBR279W, strain paf1, active compounds read low 1.01 | locus YCL011C, strain gbp2, active compounds read low 1.01 | locus YCL016C, strain dcc1, active compounds read low 1.01 | locus YCL029C, strain bik1, active compounds read low 0.997 | locus YCL061C, strain MRC1, active compounds read low 1 | locus YCL069W, strain vba3, active compounds read low 1.01 | locus YCR088W, strain abp1, active compounds read low 1.01 | locus YDL005C, strain med2, active compounds read low 1.02 | locus YDL035C, strain GPR1, active compounds read low 1.01 | locus YDL040C, strain nat1, active compounds read low 1.01 | locus YDL074C, strain BRE1, active compounds read low 1.03 | locus YDL101C, strain DUN1, active compounds read low 1.02 | locus YDL134C, strain PPH21, active compounds read low 1.01 | locus YDL185W, strain tfp1, active compounds read low 1.02 | locus YDL192W, strain arf1, active compounds read low 0.999 | locus YDR001C, strain nth1, active compounds read low 1.01 | locus YDR069C, strain doa4, active compounds read low 1.01 | locus YDR101C, strain arx1, active compounds read low 0.987 | locus YDR137W, strain rgp1, active compounds read low 1.03 | locus YDR150W, strain NUM1, active compounds read low 1 | locus YDR159W, strain sac3, active compounds read low 1.04 | locus YDR162C, strain NBP2, active compounds read low 1.02 | locus YDR195W, strain ref2 1 | locus YDR297W, strain sur2, active compounds read low 1.01 | locus YDR318W, strain mcm21, active compounds read low 0.998 | locus YDR334W, strain swr1, active compounds read low 1.01 | locus YDR335W, strain msn5, active compounds read low 1.01 | locus YDR388W, active compounds read low 0.996 | locus YDR392W, strain spt3, active compounds read low 0.962 | locus YDR502C, strain sam2, active compounds read low 0.999 | locus YEL003W, strain gim4, active compounds read low 1.01 | locus YEL037C, strain rad23, active compounds read low 1.01 | locus YEL061C, strain CIN8 (second series), active compounds read low 1.01 | locus YEL061C, strain CIN8, active compounds read low 1 | locus YER015W, strain faa2, active compounds read low 0.999 | locus YER016W, strain bim1, active compounds read low 0.999 | locus YER110C, active compounds read low 0.988 | locus YER111C, strain swi4, active compounds read low 1.02 | locus YER155C, strain BEM2 (second series), active compounds read low 1 | locus YER155C, strain BEM2, active compounds read low 1.01 | locus YER167W, strain BCK2, active compounds read low 1.01 | locus YFR010W, strain ubp6, active compounds read low 1.01 | locus YGL078C, strain dbp3, active compounds read low 0.99 | locus YGL086W, strain mad1, active compounds read low 0.996 | locus YGL167C, strain pmr1, active compounds read low 1.02 | locus YGL173C, strain kem1, active compounds read low 1.02 | locus YGL227W, strain vid30, active compounds read low 1.01 | locus YGL240W, strain doc1, active compounds read low 1.01 | locus YGL248W, strain PDE1, active compounds read low 1 | locus YGL253W, strain hxk2, active compounds read low 0.992 | locus YGR078C, strain PAC10, active compounds read low 1 | locus YGR135W, strain pre9, active compounds read low 1.01 | locus YGR229C, strain SMI1, active compounds read low 1.02 | locus YGR252W, strain gcn5, active compounds read low 0.948 | locus YHR013C, strain ard1, active compounds read low 1.03 | locus YHR027C, strain rpn1, active compounds read low 1.02 | locus YHR030C, strain SLT2, active compounds read low 1.02 | locus YHR079C, strain IRE1 (second series), active compounds read low 0.988 | locus YHR079C, strain IRE1, active compounds read low 1.03 | locus YHR094C, strain hxt1, active compounds read low 1 | locus YHR129C, strain ARP1, active compounds read low 1.01 | locus YHR142W, strain chs7, active compounds read low 1.02 | locus YHR200W, strain rpn10, active compounds read low 1.01 | locus YIL066C, strain RNR3, active compounds read low 1.01 | locus YIL073C, strain SPO22, active compounds read low 0.983 | locus YIL125W, strain kgd1, active compounds read low 1 | locus YIR030C, strain dcg1, active compounds read low 1 | locus YJL092W, strain hpr5, active compounds read low 1.01 | locus YJL095W, strain BCK1 (second series), active compounds read low 1.02 | locus YJL095W, strain BCK1, active compounds read low 1.01 | locus YJL115W, strain asf1, active compounds read low 1.01 | locus YJL129C, strain trk1, active compounds read low 1.01 | locus YJL134W, strain LCB3, active compounds read low 1.01 | locus YJL154C, strain vps35, active compounds read low 1.02 | locus YJL164C, strain tpk1, active compounds read low 1.01 | locus YJL166W, strain qcr8, active compounds read low 1.02 | locus YJL168C, strain set2, active compounds read low 0.994 | locus YJL187C, strain SWE1 (second series), active compounds read low 1.02 | locus YJL187C, strain SWE1, active compounds read low 1.01 | locus YJR043C, strain POL32, active compounds read low 1.01
